Measurements taken from PubChem BioAssay (EPA / NIEHS).
Values joined by “and” are separate entries in the source; they are usually repeats but may differ in a detail not shown here. Equal values may be shown once. Inconclusive results are not listed. Active and inactive are the calls of the source. How the source made its calls, unless noted: active means hit-call score of the fitted dose curve at least 0.9, where 1 is the maximum; inconclusive means response in the unintended direction; inactive means score below 0.9.

Tests used:
[1] = TOX21_p53_BLA_p2_viability: Viability Assessment in the Tox21 HCT-116 p53 Agonism Beta-lactamase Assay, Phase 2 (AID 2283591);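 further: compound exposure lasted 16 h at 37 °C; actives lower the ATP signal meaning cytotoxicity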
Procedure, shortened: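 HCT116 p53-bla cells, 4000/well, dosed after 5 h plating (217-fold dilution of DMSO stocks) and incubated 16 h at 37C. Viability taken as cellular ATP by CellTiter-Glo luminescence after 30 min RT; signal loss marks cytotoxicity.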

[2] = molecular target: Cellular tumor antigen p53 (Homo sapiens) (UniProt P04637); test: TOX21_p53_BLA_p2_ratio: Tox21 HCT-116 p53 Agonism Beta-lactamase Assay, Ratio, Phase 2 (AID 2283592)
Procedure, shortened: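 Cleaved-to-uncleaved substrate ratio (460 vs 530 nm) measured in HCT116 cells with an inducible beta-lactamase reporter linked to p53 activity. Compounds incubated 16 h at 37C before 2 h room-temperature CCF4-AM loading.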

[3] = TOX21_p53_BLA_p3_viability: Viability Assessment in the Tox21 HCT-116 p53 Agonism Beta-lactamase Assay, Phase 3 (AID 2283593);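 further: cells exposed to compound for 16 h before reading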
Procedure, shortened: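 HCT116 cells, 4000/well, dosed 5 h after plating by pin transfer (217-fold dilution from DMSO stock) and incubated 16 h at 37C, 5% CO2. Viability read as ATP luminescence with CellTiter-Glo after 30 min at room temperature.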

[4] = molecular target: Cellular tumor antigen p53 (Homo sapiens) (UniProt P04637); test: TOX21_p53_BLA_p3_ratio: Tox21 HCT-116 p53 Agonism Beta-lactamase Assay, Ratio, Phase 3 (AID 2283596)
Procedure, shortened: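 Cells were seeded at 4000/well, rested 5 h at 37C, then dosed with DMSO compound solutions (217-fold dilution) for 16 h. CCF4-AM substrate was loaded for 2 h at room temperature, and the 460/530 nm emission ratio was fitted for gain of signal versus DMSO.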

[5] = TOX21_p53_BLA_p4_viability: Viability Assessment in the Tox21 HCT-116 p53 Agonism Beta-lactamase Assay, Phase 4 (AID 2283597);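 further: hits lower the luminescence signal meaning cytotoxicity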
Procedure, shortened: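 Viability is taken as cellular ATP: after 16 h compound exposure of HCT116 cells and a 2 h room-temperature CCF4-AM substrate step, CellTiter-Glo reagent is added and luminescence is measured 30 min later.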

[6] = molecular target: Cellular tumor antigen p53 (Homo sapiens) (UniProt P04637); test: TOX21_p53_BLA_p5_ratio: Tox21 HCT-116 p53 Agonism Beta-lactamase Assay, Ratio, Phase 5 (AID 2283599)
Procedure, shortened: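 HCT-116 p53-bla cells (4000/well) plated 5 h, dosed with compound (217-fold DMSO dilution) for 16 h at 37 C; CCF4-AM substrate 2 h at room temperature. Activity is the 460/530 nm emission ratio (405 nm excitation), fitted in gain-of-signal direction versus DMSO.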

[7] = molecular target: Cellular tumor antigen p53 (Homo sapiens) (UniProt P04637); test: TOX21_p53_BLA_p4_ratio: Tox21 HCT-116 p53 Agonism Beta-lactamase Assay, Ratio, Phase 4 (AID 2283601)
Procedure, shortened: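 HCT-116 p53 beta-lactamase reporter cells (4000/well) preincubated 5 h, then compound (217-fold dilution of DMSO stock) for 16 h at 37C. CCF4-AM substrate added 2 h at room temperature; 460/530 nm emission ratio fitted upward versus DMSO.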

[8] = TOX21_p53_BLA_p5_viability: Viability Assessment in the Tox21 HCT-116 p53 Agonism Beta-lactamase Assay, Phase 5 (AID 2283600)
Procedure, shortened: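 Viability is taken from cellular ATP content, measured by luciferase luminescence in the same wells after the beta-lactamase ratio read. Cells are seeded at 4000 per well and exposed to DMSO-dissolved compounds, diluted 217-fold, for 16 h.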

[9] = CCTE_Harrill_HTTr_Viability_MCF7: CCTE's 6-hour Cell Viability Assessment for the High-Throughput Transcriptomics (HTTr) Platform, in MCF-7 cells cultured in DMEM + 10% fetal bovine serum, Harrill Lab (AID 2284010; active means hit-call score of the fitted dose curve at least 0.9, where 1 is the maximum; inactive means score below 0.9)
Procedure, shortened: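 Eight-point concentration series, six-hour exposure. Propidium iodide exclusion imaged to assess membrane integrity as a cytotoxicity readout; bidirectional fitting was done with DMSO as negative control and activity baseline.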

[10] = CCTE_Harrill_HTTr_Apoptosis_MCF7: CCTE's 6-hour Apoptosis Assessment for the High-Throughput Transcriptomics (HTTr) Platform, in MCF-7 cells cultured in DMEM + 10% fetal bovine serum, Harrill Lab (AID 2284011; active means hit-call score of the fitted dose curve at least 0.9, where 1 is the maximum; inactive means score below 0.9)
Procedure, shortened: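 Cells are dosed with test chemicals at eight concentrations and imaged 6 hours later for caspase-3/7 activity using a green fluorogenic detection reagent. Activity is fitted in both directions against DMSO controls.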

THRB (gene 7068) [11] = molecular target: THRB (gene 7068) (UniProt P10828); test: TOX21_TRB_BLA_Antagonist_Followup_ratio: Tox21 Thyroid Hormone Receptor beta Antagonism Beta-lactamase (BLA) Follow-Up Assay, Ratio (AID 2283958)
Procedure, shortened: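 Using charcoal-stripped 2% FBS medium, human TRβ-LBD/GAL4 reporter HEK293T cells received test compounds for 18 h. The endpoint is the cleaved-to-uncleaved substrate ratio (460/530 nm).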

[12] = TOX21_TRB_BLA_Antagonist_Followup_viability: Viability Assessment in the Tox21 Thyroid Hormone Receptor beta Antagonism Beta-lactamase (BLA) Follow-Up Assay (AID 2283961)
Procedure, shortened: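 Cytotoxicity is measured in parallel with the antagonist-mode TRβ beta-lactamase screen, using ATP-coupled luciferase luminescence. Engineered HEK293T cells are treated for 18 h with 11-point compound series in triplicate.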

THRB (gene 7068) [13] = molecular target: THRB (gene 7068) (UniProt P10828); test: TOX21_TRB_COA_Antagonist_Followup_ratio: Tox21 Thyroid Hormone Receptor beta Antagonism through Coactivator Recruitment Follow-Up Assay, Ratio (AID 2283967)
Procedure, shortened: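 GST-TRb LBD 5.0 nM + 0.10% BSA, compound added; fluorescein-SRC-2 peptide 200 nM, Tb-anti-GST Ab 2 nM. TR-FRET, ex 340 / em 520:495 ratio. Norm: DMSO 0%, T3 100%.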

[14] = molecular target: Retinoic acid receptor RXR-alpha (Homo sapiens) (UniProt P19793); test: TOX21_TR_RXR_BLA_Antagonist_Followup_ratio: Tox21 Thyroid Hormone Receptor beta Retinoid X Receptor alpha (RXRa) Antagonism Beta-lactamase (BLA) Follow-Up Assay, Ratio (AID 2283972)
Procedure, shortened: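 Antagonist mode used GAL4 UAS-driven beta-lactamase in HEK293T cells expressing RXRa, treated for 16 h with compound concentration series. Activity was taken from the blue/green (460:530 nm) ratio of cleaved to uncleaved substrate.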

[15] = TOX21_TR_RXR_BLA_Antagonist_Followup_viability: Viability Assessment in the Tox21 Thyroid Hormone Receptor beta Retinoid X Receptor alpha (RXRa) Antagonism Beta-lactamase (BLA) Follow-Up Assay (AID 2283979)
Procedure, shortened: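 RXRa-bla HEK293T cells (2,500/well, phenol red-free DMEM, 2% charcoal-stripped FBS) were attached 5 h, then exposed to compounds at 11 concentrations in triplicate for 16 h at 37C. Viability measured by CellTiter-Glo ATP luminescence, bidirectional fitting versus DMSO.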

Measured: AC50

Cellular tumor antigen p53 (Homo sapiens), sequence (P04637 whole entry, looked up): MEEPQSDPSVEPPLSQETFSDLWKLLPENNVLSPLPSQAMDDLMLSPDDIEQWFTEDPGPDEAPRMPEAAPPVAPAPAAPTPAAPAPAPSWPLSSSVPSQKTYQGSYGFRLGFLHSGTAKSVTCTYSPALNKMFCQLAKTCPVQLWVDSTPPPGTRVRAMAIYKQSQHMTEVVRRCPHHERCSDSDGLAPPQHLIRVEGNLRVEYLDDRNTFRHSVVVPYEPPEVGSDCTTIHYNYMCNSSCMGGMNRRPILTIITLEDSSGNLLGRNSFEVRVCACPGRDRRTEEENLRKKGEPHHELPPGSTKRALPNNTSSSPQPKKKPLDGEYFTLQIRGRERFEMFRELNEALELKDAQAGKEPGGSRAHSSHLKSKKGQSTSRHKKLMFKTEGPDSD
THRB (gene 7068), sequence (P10828 whole entry, looked up, the tested form may be a part): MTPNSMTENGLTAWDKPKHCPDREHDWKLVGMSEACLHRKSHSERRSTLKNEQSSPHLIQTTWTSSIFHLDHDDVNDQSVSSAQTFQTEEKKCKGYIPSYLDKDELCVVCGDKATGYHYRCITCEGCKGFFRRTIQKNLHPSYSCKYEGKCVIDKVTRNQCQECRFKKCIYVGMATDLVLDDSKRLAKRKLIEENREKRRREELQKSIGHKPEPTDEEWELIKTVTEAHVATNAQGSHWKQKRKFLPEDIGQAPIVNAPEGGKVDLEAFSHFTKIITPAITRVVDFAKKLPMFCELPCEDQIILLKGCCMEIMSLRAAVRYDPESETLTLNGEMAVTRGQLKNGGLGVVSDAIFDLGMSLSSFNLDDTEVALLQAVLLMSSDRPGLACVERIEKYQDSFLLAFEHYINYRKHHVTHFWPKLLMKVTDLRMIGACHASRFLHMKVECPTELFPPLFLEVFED
Retinoic acid receptor RXR-alpha (Homo sapiens), sequence (P19793 whole entry, looked up, the tested form may be a part): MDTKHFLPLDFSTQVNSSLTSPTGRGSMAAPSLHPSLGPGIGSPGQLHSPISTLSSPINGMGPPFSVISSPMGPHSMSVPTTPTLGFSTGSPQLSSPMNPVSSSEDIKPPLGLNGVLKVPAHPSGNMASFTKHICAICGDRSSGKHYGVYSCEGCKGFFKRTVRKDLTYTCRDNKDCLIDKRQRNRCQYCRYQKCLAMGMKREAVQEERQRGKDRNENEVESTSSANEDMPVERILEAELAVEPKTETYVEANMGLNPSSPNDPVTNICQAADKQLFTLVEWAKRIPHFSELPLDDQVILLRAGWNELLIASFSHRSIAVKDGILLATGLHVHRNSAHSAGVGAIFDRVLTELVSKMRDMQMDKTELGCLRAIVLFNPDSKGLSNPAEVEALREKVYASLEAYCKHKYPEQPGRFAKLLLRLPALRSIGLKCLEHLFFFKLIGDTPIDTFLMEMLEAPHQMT

CCCC1C(CC)=CC(CC)=CN1c1ccccc1 (centres undefined)
inactive: [1] | [2] | [3] | [4] | [5] | [6] | [7]

CN(C)C(=O)C(CCN1CCC(O)(c2ccc(Cl)cc2)CC1)(c1ccccc1)c1ccccc1
active: [5] 26.6 µM
inactive: [1] | [2] | [3] | [4] | [6] | [8] | [7]

Cc1nc(Nc2ncc(C(=O)Nc3c(C)cccc3Cl)s2)cc(N2CCN(CCO)CC2)n1
active: [2] 26.8 µM | [3] 33.4 µM | [4] 36.5 µM | [5] 35.5 µM | [6] 32.7 µM | [7] 22.8 µM
inactive: [1] | [8]

CCCCCCCCCCCCCC(=O)OCC(COP(=O)([O-])OCC[N+](C)(C)C)OC(=O)CCCCCCCCCCCCC (centres undefined)
inactive: [1] | [2] | [4] | [5] | [6] | [7]
active: [3] 42.8 µM

CCC(Oc1ccccc1)C(=O)N[C@@H]1C(=O)N2[C@@H]1SC(C)(C)[C@@H]2C(=O)O (some centres undefined)
inactive: [1] | [2] | [3] | [4] | [5] | [6] | [7]

O=C1CCC(c2ccccc2)(C2CCN(Cc3ccccc3)CC2)C(=O)N1 (centres undefined)
inactive: [1] | [2] | [3] | [4] | [5] | [6] | [7]

C1CCN2C[C@@H]3C[C@@H](CN4CCCC[C@@H]34)[C@H]2C1
inactive: [1] | [2] | [3] | [4] | [5] | [6] | [7]

CC1(C)[C@@H](O[C@H]2O[C@H](C(=O)O)[C@@H](O)[C@H](O)[C@H]2O[C@@H]2O[C@H](C(=O)O)[C@@H](O)[C@H](O)[C@H]2O)CC[C@]2(C)[C@H]3C(=O)C=C4[C@@H]5C[C@@](C)(C(=O)O)CC[C@]5(C)CC[C@@]4(C)[C@]3(C)CC[C@@H]12
not listed: THRB (gene 7068) [11] | [12] | THRB (gene 7068) [13] | [14] | [15]
inactive: all other assays above

CN1C[C@H](C(=O)N[C@]2(C)O[C@@]3(O)[C@@H]4CCCN4C(=O)[C@H](Cc4ccccc4)N3C2=O)C[C@@H]2c3cccc4[nH]cc(c34)C[C@H]21
inactive: [1] | [2] | [3] | [4] | [5] | [6] | [7]

C=Cc1c(C)c2cc3[nH]c(cc4nc(cc5nc(cc1[nH]2)C(C)=C5CCC(=O)O)C(CCC(=O)O)=C4C)c(C)c3C=C
inactive: [1] | [2] | [3] | [4] | [5] | [6] | [7]

Cc1nc2sccn2c(=O)c1CCN1CCC(=C(c2ccc(F)cc2)c2ccc(F)cc2)CC1
inactive: [4] | [6] | [8] | [7]
active: [1] 37.8 µM | [2] 36.5 µM | [3] 8.52 µM | [5] 23 µM

O=C(O)c1cccc(-c2noc(-c3ccccc3F)n2)c1
active: [5] 23 µM
not listed: [7] | [9] | [10]
inactive: all other assays above

O=P(O)(O)C(O)(Cc1cccnc1)P(=O)(O)O
inactive: [1] | [2] | [3] | [4] | [5] | [6] | [7]

COc1cc2ncnc(Nc3ccc(F)c(Cl)c3)c2cc1OCCCN1CCOCC1
active: [5] 40.7 µM
inactive: [1] | [2] | [3] | [4] | [6] | [8] | [7]

O=C(O)CN(CCN(CC(=O)O)CC(=O)O)CC(=O)O
not listed: THRB (gene 7068) [11] | [12] | THRB (gene 7068) [13] | [14] | [15]
inactive: all other assays above

C1=CCC(c2ccccc2)CC1 (centres undefined)
not listed: THRB (gene 7068) [11] | [12] | THRB (gene 7068) [13] | [14] | [15]
inactive: all other assays above

CN(C)CCOC(=O)COc1ccc(Cl)cc1
not listed: [7] | THRB (gene 7068) [11] | [12] | THRB (gene 7068) [13] | [14] | [15]
inactive: all other assays above

CC(=O)NCCCS(=O)(=O)O
not listed: THRB (gene 7068) [11] | [12] | THRB (gene 7068) [13] | [14] | [15]
inactive: all other assays above

CCCCC(=O)O[C@]1(C(=O)CO)[C@@H](C)C[C@H]2[C@@H]3CCC4=CC(=O)C=C[C@]4(C)[C@@]3(F)[C@@H](O)C[C@@]21C
active: [5] 38.7 µM
not listed: THRB (gene 7068) [11] | [12] | THRB (gene 7068) [13] | [14] | [15]
inactive: all other assays above

Cc1c(O)cccc1C(=O)N[C@@H](CSc1ccccc1)[C@H](O)CN1C[C@H]2CCCC[C@H]2C[C@H]1C(=O)NC(C)(C)C
active: [1] 36.3 µM and 18.7 µM | [2] 44.9 µM and 20.2 µM | [3] 21.6 µM and 21.1 µM | [4] 43.8 µM and 38.2 µM | [5] 27.9 µM | [6] 66.8 µM and 35.3 µM | [8] 33.1 µM and 19.5 µM | [7] 46.8 µM and 23.1 µM

CC(=O)Nc1ccc(C)cc1
inactive: [1] | [2] | [3] | [4] | [5] | [6] | [7]
